Measurements as given in PubChem BioAssay (NCI).
Compounds without any hit were thinned out: in the full panel of roughly 83,000, 20% have a hit.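 Each cell line was grown in a 96-well plate and treated with one concentration of compound for 48 hours. Values below 10 were considered active.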 Unmarked numbers belong to inactive results. Activity calls are given as the source filed them.

Legend:
Assay in all cases: NCI-60 one-dose screen, 48 h (100 = growth as untreated, 0 = no growth, -100 = all killed)
Details in all cases: 10 µM unless noted
SK-MEL-2 melanoma = system: SK-MEL-2 melanoma
EKVX NSCLC = system: EKVX NSCLC
SN12C renal = system: SN12C renal
UO-31 renal = system: UO-31 renal
TK-10 renal = system: TK-10 renal
ACHN renal = system: ACHN renal
CAKI-1 renal = system: CAKI-1 renal
A498 renal = system: A498 renal
CCRF-CEM leukemia = system: CCRF-CEM leukemia
MOLT-4 leukemia = system: MOLT-4 leukemia

| SMILES | growth (SK-MEL-2 melanoma) | growth (EKVX NSCLC) [%] | growth (SN12C renal) | growth (UO-31 renal) | growth (TK-10 renal) | growth (ACHN renal) | growth (CAKI-1 renal) | growth (A498 renal) | growth (CCRF-CEM leukemia) | growth (MOLT-4 leukemia) |
| --- | --- | --- | --- | --- | --- | --- | --- | --- | --- | --- |
| CC1=CC(c2ccco2)=C2C(N)=NNC2N1 (stereo not given) | 108% | 96.9 | 89.9% | 80.9% | 111% | 90.8% | 82.6% | 86.3% | 101% | 103% |
| CC(=O)OC[C@]12CC[C@@H]([C@@H](C)c3nnc(-c4ccncc4)o3)[C@@H]1[C@H]1CC[C@@H]3[C@@]4(C)CC[C@H](OC(C)=O)C(C)(C)[C@@H]4CC[C@@]3(C)[C@]1(C)CC2 | 82.3% | 69.3 | 87.1% | 69% | 94.7% | 80.8% | 64.4% | 97.4% | 68.4% | 57.2% |
| O=C1Nc2ccccc2C1(c1c[nH]c2ccccc12)c1c[nH]c2ccccc12 | 87.7% | 23.3 | 1.17% (active) | 33.6% | -10.1% (active) | 1.55% (active) | 44% | 49.3% | 65% | 46.7% |
| COc1ccc(NC(=O)Nc2ccc(OCCCCCC(=O)NO)cc2)cc1 | 79.9% | 121 | 97% | 87.4% | 89.3% | 107% | 93.5% | 85.2% | 85.6% | 85.6% |
| COc1ccc(C(=O)Cn2c(C(=O)c3ccc(Cl)cc3)nc3ccccc32)cc1 | 73.4% | 90.9 | 65.1% | 54.7% | 99.6% | 65.5% | 63.5% | 77.9% | 39.2% | 48.5% |
| Cn1cc(-c2nn3cc(-c4cccs4)nc3s2)c2cc(F)ccc21 | 35% | 47.7 | 36% | 35.8% | 53.7% | 43.5% | 27.8% | 7.55% (active) | 21.9% | 22.3% |
| CCCCNc1nnc2n(Cc3ccccc3)c(=O)c3c4c(sc3n12)CCCC4 | 41.6% | 60.8 | 46% | 34.2% | 59.3% | 40.8% | 42.6% | 45.4% | 59.2% | 10.4% |
| COC(=O)C(Cc1ccccc1)NC(=O)c1ccc(NC(=O)c2[nH]c(C)c(Cl)c2Cl)c(OC(C)C)c1 (stereo not given) | 105% | 101 | 16% | 94.8% | 53.5% | 40.3% | 90% | 86.8% | 73.2% | 84.9% |
| Ic1ccccc1I | 85.4% | 98.9 | 105% | 78.6% | 105% | 104% | 105% | 106% | 42.6% | 101% |
| COC(=O)c1cc(Br)ccc1O | 101% | 113 | 99.5% | 95.1% | 95.5% | 99.5% | 101% | 101% | 98.6% | 103% |
| Cc1ncc(C(=O)Nc2ccc(CN3CCN(C)CC3)c(C(F)(F)F)c2)cc1C#Cc1cnc(N)c2ncccc12 | -29.8% (active) | 42.8 | -20.3% (active) | -9.37% (active) | 46.3% | 0.608% (active) | 7.54% (active) | -6.89% (active) | -1.21% (active) | -24.9% (active) |
| O=C(NCc1cccc(CNC(=O)Nc2nc3ccccc3[nH]2)c1)Nc1nc2ccccc2[nH]1 | -11.8% (active) | 11 | -52.2% (active) | 62.6% | -32.7% (active) | 70.2% | 31.6% | -31% (active) | 30.3% | -16.1% (active) |
| CC/C=C\CCC/C=C1/C(=O)C=C[C@@H]1C/C=C\CCCC(=O)OC | 87.3% | 99.3 | 11.6% | 69.8% | 100% | 42.9% | 54.1% | 95.9% | 3.2% (active) | 3.52% (active) |
| Nc1[nH]c(=S)nc2oc(-c3ccccc3)c(-c3ccccc3)c12 | 101% | 98 | 97.5% | 86.9% | 114% | 101% | 109% | 90.8% | 119% | 107% |
